AmpC no deterg: inhibitors of E. coli AmpC beta-lactamase without detergent; P00811; AmpC nitrocefin hydrolysis, absorbance 480 nm, 0.0001% Triton; Potency, µM (top dose mostly 57.1 µM), for the others: at the highest dose activity change, negative = inhibition, usual class: inhibitors; 330,000 tested, 0.52% active; AID 485341;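 further: plate controls were no compound for no effect and no enzyme for full effect; nearly all actives have a fitted effect of over 20% in size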
Target sequence (P00811 whole entry, looked up): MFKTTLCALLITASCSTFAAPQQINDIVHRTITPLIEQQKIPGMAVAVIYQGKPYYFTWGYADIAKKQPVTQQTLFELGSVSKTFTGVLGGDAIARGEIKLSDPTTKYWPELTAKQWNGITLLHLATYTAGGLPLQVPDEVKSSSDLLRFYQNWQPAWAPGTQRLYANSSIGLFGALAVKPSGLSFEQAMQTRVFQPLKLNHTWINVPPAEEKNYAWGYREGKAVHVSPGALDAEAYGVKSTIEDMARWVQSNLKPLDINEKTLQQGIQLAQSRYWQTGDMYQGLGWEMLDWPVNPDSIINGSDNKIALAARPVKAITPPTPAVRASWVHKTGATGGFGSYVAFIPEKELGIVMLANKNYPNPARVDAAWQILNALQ
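20 mM phosphate pH 7.0 + 0.01% (detergent screen) or 0.0001% Triton X-100; 5.3 nM AmpC reagent; cpd preinc 15 min RT; nitrocefin (800 uM stock) to start; A480 q20 s × 4 min; Activity was normalised to no-enzyme and no-compound control wells.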
AmpC inh detg: blocks E. coli AmpC beta-lactamase in detergent assay. P00811. AmpC hydrolysis of nitrocefin, absorbance 480 nm, 0.01% Triton. Potency, µM (doses to about 114 µM), without a hit: top-dose activity change, negative = inhibition, hits mostly inhibitors. 370,000 tested, 0.041% active. AID 485294;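 further: 0% = no-compound wells and -100% = no-enzyme wells; nearly all actives have a fitted effect of over 25% in size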
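AmpC (5.3 nM in the dispensed reagent) in 20 mM phosphate pH 7.0 with 0.01% (detergent screen) or 0.0001% Triton X-100 was preincubated with compounds for 15 min at room temperature. Nitrocefin was then added from an 800 uM solution, and hydrolysis was followed at 480 nm.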
TbPYK inhibitor: T. brucei pyruvate kinase inhibition | Q57TT1 | Potency, µM (top dose mostly 76.8 µM), inactives show top-dose activity, negative = inhibition, usual class: inhibitors | 410,000 tested, 0.12% active | TbPYK enzyme, Kinase-Glo Plus ATP luminescence, 45 min; further: on the % scale 0 is the no-effect control and ±100 the full control effect; nearly all actives have a fitted effect of over 50% in size
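ADP (130 uM final) triggers the TbPYK reaction after compound addition; incubation is 45 min at room temperature. Kinase-Glo Plus is then added and luminescence imaged. Normalized data are fitted to concentration-effect curves.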
SARS PLP yeast: blocks SARS-CoV papain-like protease in a yeast assay; 330,000 tested, 0.19% active; AID 485353; S. cerevisiae expressing SARS-CoV PLpro, growth rescue; Potency, µM (series often up to 32.9 µM), inactives show at the highest dose activity, positive = growth rescue, usual class: activators; calls by dose curve; further: 0% is about no effect; nearly all actives have a fitted effect of over 55% in size
RE007 growth inh: less growth of the S. pombe RE007 Vpr strain | 360,000 tested, 0.21% active | S. pombe RE007 Vpr strain, BacTiter-Glo ATP luminescence, 24 h | AID 651644 | Potency, µM (series often up to 92.2 µM), without a hit: at the top dose activity change, negative = less growth, usual class: inhibitors; active means well fitted falling curve with a large enough effect; inconclusive means small, poorly fitted or top-dose-only effect; inactive means no such curve, though single readings can be large or run the other way; further: on the % scale 0 is the no-effect control and ±100 the full control effect; nearly all actives have a fitted effect of over 50% in size
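Fission yeast RE007 carrying one integrated HIV-1 vpr copy, seeded at OD 0.01 in PMG+AL medium with 23 nL pinned compound. Grown 24 h at 30 degrees; viability read by BacTiter-Glo luminescence after 5 min.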
Sm TGR inh: S. mansoni TGR enzyme inhibition | purified TGR, DTNB reduction, TNB absorbance 405 nm | 360,000 tested, 3% active | Q962Y6 | Potency, µM (highest dose often 114 µM), inactives show at the top dose activity change, negative = inhibition, usual class: inhibitors | AID 485364; further: on the % scale 0 is the no-effect control and ±100 the full control effect; nearly all actives have a fitted effect of over 60% in size
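First, TGR (20 nM dispensed) and NADPH were mixed with compound. Second, a 15 min room-temperature incubation followed. Third, further NADPH and then DTNB were added to start the reaction. Finally, TNB absorbance was monitored kinetically.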
* = called active by the depositor; [ ] = dose if it differs, or a comment. This is a sample that favours compounds with a hit; in the whole collection about 3.3% have one here. Unless noted, the call rests on the fitted dose curve; in most records, active means well fitted curve in the direction sought with a large enough effect; inconclusive means small, poorly fitted or top-dose-only effect, or another doubt; inactive means no such curve, though single readings can be large; an effect the other way counts as inactive or inconclusive. Potency means the concentration at half of the fitted maximal effect.

How did C=CCn1c(SCC(=O)N2c3ccccc3Sc3ccccc32)nnc1-c1ccco1 do in these assays?
AmpC no deterg: 31%; AmpC inh detg: -4%; TbPYK inhibitor: 6%; SARS PLP yeast: -7%; RE007 growth inh: 6%; Sm TGR inh: inconclusive

Results for CC(C)N1CCC(=NNc2ccc(S(=O)(=O)N3CCOCC3)cc2[N+](=O)[O-])CC1 ?
AmpC no deterg: 4%; AmpC inh detg: inconclusive; TbPYK inhibitor: 4%; SARS PLP yeast: -18%; RE007 growth inh: 4%; Sm TGR inh: 35µM*

Results for COc1ccc2cc(C(c3nnnn3Cc3ccc(F)cc3)N3CCCCCC3)c(=O)[nH]c2c1 (stereo not drawn) ?
AmpC no deterg: 31%; AmpC inh detg: 0%; TbPYK inhibitor: 0%; SARS PLP yeast: 2%; RE007 growth inh: 0%; Sm TGR inh: 16µM*

What do the screens show for `CCOc1ccc2[nH]c(=O)c(C(c3nnnn3Cc3ccco3)N3CCC(C)CC3)cc2c1` (stereo not drawn)?
AmpC no deterg: -33%; AmpC inh detg: 1%; TbPYK inhibitor: -24%; SARS PLP yeast: 3%; RE007 growth inh: 3%; Sm TGR inh: 45µM*

How did CCN1/C(=C/C=C/c2oc3ccc4ccccc4c3[n+]2CC)Oc2ccc3ccccc3c21 do in these assays?
AmpC no deterg: -1%; AmpC inh detg: -8%; TbPYK inhibitor: -14%; SARS PLP yeast: -5%; RE007 growth inh: 13µM*

What do the screens show for `O=c1[nH]c2cc3c(cc2cc1C(c1nnnn1CC1CCCO1)N1CCCCCC1)OCCO3` (stereo not drawn)?
AmpC no deterg: 2%; AmpC inh detg: 1%; TbPYK inhibitor: -21%; SARS PLP yeast: -2%; RE007 growth inh: 4%; Sm TGR inh: 32µM*

What do the screens show for `CCOc1ccc(NC(=O)c2c(NCc3cccs3)sc3c2CCCCC3)cc1`?
AmpC inh detg: 2%; TbPYK inhibitor: -17%; Sm TGR inh: 7.9µM*

What do the screens show for `Cc1sc(NC(=O)CCl)c(C(=O)c2ccccc2)c1C`?
AmpC no deterg: -1%; AmpC inh detg: 3%; TbPYK inhibitor: -17%; SARS PLP yeast: -16%; RE007 growth inh: 0%; Sm TGR inh: 7.9µM*

How did Cc1cccc(NC(=O)Cn2c(=O)ccc3cc(S(=O)(=O)N4CCCC4)ccc32)c1C do in these assays?
AmpC inh detg: 2%; TbPYK inhibitor: -7%; Sm TGR inh: 9%

How did COc1cccc(-n2c(/C=C/c3ccc(O)c(O)c3)nc3ccccc3c2=O)c1 do in these assays?
AmpC no deterg: 18µM*; AmpC inh detg: -2%; TbPYK inhibitor: 2%; SARS PLP yeast: 0%; RE007 growth inh: -4%; Sm TGR inh: 10%

Results for O=C(C[n+]1ccccc1)N1c2ccccc2Sc2ccccc21 ?
AmpC no deterg: -4%; AmpC inh detg: 7%; TbPYK inhibitor: -2%; SARS PLP yeast: 0%; RE007 growth inh: -24%; Sm TGR inh: 28µM*

What do the screens show for `O=C1/C(=C/c2ccccn2)SC(=S)N1NS(=O)(=O)c1ccccc1`?
AmpC no deterg: -26%; AmpC inh detg: -15%; TbPYK inhibitor: -5%; SARS PLP yeast: 4%; RE007 growth inh: 8%; Sm TGR inh: 45µM*

Results for CCN(CC)S(=O)(=O)c1ccc(NC(=O)CN(c2ccccc2)S(=O)(=O)N(C)C)cc1 ?
AmpC inh detg: 20%; TbPYK inhibitor: 3%; Sm TGR inh: 11%

Results for Cc1cc(Br)ccc1NC(=O)CCS(=O)(=O)c1cccc2nonc12 ?
AmpC no deterg: -10%; AmpC inh detg: -4%; TbPYK inhibitor: 6%; SARS PLP yeast: 1%; RE007 growth inh: -3%; Sm TGR inh: -2%

Results for CCCn1c(N)c(C(c2ccc(C(=O)OC)cc2)N2CCN(c3ccccc3)CC2)c(=O)[nH]c1=O (stereo not drawn) ?
AmpC no deterg: 59%; AmpC inh detg: -10%; TbPYK inhibitor: 0%; SARS PLP yeast: -9%; RE007 growth inh: -5%; Sm TGR inh: inconclusive

Results for Cc1c(NC2=C(Cl)C(=O)N(c3ccccc3)C2=O)c(=O)n(-c2ccccc2)n1C ?
AmpC no deterg: -31%; AmpC inh detg: 0%; TbPYK inhibitor: -6%; SARS PLP yeast: -3%; RE007 growth inh: -23%; Sm TGR inh: inconclusive

How did Cc1ccc(/C=C2/C(=O)NC(=O)N(CCc3ccc(F)cc3)C2=O)o1 do in these assays?
AmpC no deterg: -36%; AmpC inh detg: -2%; TbPYK inhibitor: -18%; SARS PLP yeast: inconclusive; RE007 growth inh: -4%; Sm TGR inh: inconclusive

What do the screens show for `O=C(OCn1ncc(Br)c(Br)c1=O)c1c(F)cccc1F`?
AmpC no deterg: -23%; AmpC inh detg: inconclusive; SARS PLP yeast: -16%; Sm TGR inh: 0.56µM*

What do the screens show for `COc1ccc(C2C=C(c3ccc(Cl)c(Cl)c3)Nc3ncnn32)cc1` (stereo not drawn)?
AmpC inh detg: -6%; TbPYK inhibitor: 3%; Sm TGR inh: 19%

What do the screens show for `S=c1[nH]nc(COc2ccc(Cl)cc2)n1Cc1ccccc1`?
AmpC no deterg: -44%; AmpC inh detg: 2%; TbPYK inhibitor: inconclusive; SARS PLP yeast: 0%; RE007 growth inh: 10%

How did COc1ccc(-c2nc(S(=O)(=O)c3ccccc3)c(N3CCCC3)o2)cc1 do in these assays?
TbPYK inhibitor: 29%; RE007 growth inh: 10%

Results for CCCCCCN1N=C(C)C(C(=O)c2ccc(Cl)cc2)C1=O (stereo not drawn) ?
AmpC no deterg: -26%; AmpC inh detg: inconclusive; TbPYK inhibitor: 0%; SARS PLP yeast: 23%; RE007 growth inh: -8%; Sm TGR inh: 11%

What do the screens show for `COc1ccc(CNC(=O)C(C)N2Cc3ccccc3C2=O)cc1` (stereo not drawn)?
AmpC inh detg: 5%; TbPYK inhibitor: -9%; Sm TGR inh: 22%

Results for COc1cccc(N(CC(=O)NCCSCc2ccco2)S(=O)(=O)c2ccccc2)c1 ?
AmpC no deterg: -7%; AmpC inh detg: 4%; TbPYK inhibitor: -2%; SARS PLP yeast: 1%; RE007 growth inh: 11%; Sm TGR inh: inconclusive

Results for CCN(CC)C(=O)CSc1nnc(-c2ccco2)n1Cc1ccco1 ?
AmpC no deterg: -12%; AmpC inh detg: 0%; TbPYK inhibitor: -17%; SARS PLP yeast: -12%; RE007 growth inh: -8%; Sm TGR inh: 50µM*

What do the screens show for `Cn1c(=O)n(C)c2cc(NS(=O)(=O)c3ccc(F)cc3)c(NCc3ccccc3)cc21`?
AmpC inh detg: 18%; TbPYK inhibitor: 6%; Sm TGR inh: -21%

Results for Nc1c(C(=O)N/N=C/c2cccnc2)oc2nc(-c3ccco3)cc(-c3ccco3)c12 ?
AmpC no deterg: 4%; AmpC inh detg: -5%; TbPYK inhibitor: -7%; SARS PLP yeast: 0%; RE007 growth inh: -2%; Sm TGR inh: 13µM*
